TSG101-PTAP inh: TSG101-PTAP interaction inhibition, HIV-1 budding. Q99816. Potency, µM (series often up to 115 µM), most hits filed as inhibitors. 44,000 tested, under 10 active. Fluorescence polarization, FITC-PTAP peptide/Tsg101, 20 min. AID 1347069; further: potency means the concentration at half of the fitted maximal effect; 0% is about no effect
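Compounds pinned into 10 uM Tsg101 binding domain, then 50 nM FITC-PTAP peptide added in pH 7.5 HEPES buffer; FP read after 20 min, room temperature. Total S+P intensity flags fluorescent compounds; active cut-off <25 µM, efficacy <60%.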
GALK inhibitor: GALK (human) enzyme inhibition. P51570. recombinant GALK, Kinase-Glo ATP luminescence, 1 h. Potency, µM (titrated, usually from 57.5 µM), for inactives: at the highest dose activity, negative = inhibition, hits mostly inhibitors. 44,000 tested, under 10 active. AID 1347072;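 further: plate controls were full GALK reaction for no effect and reaction lacking GALK for full effect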
Target sequence (P51570 whole entry, looked up): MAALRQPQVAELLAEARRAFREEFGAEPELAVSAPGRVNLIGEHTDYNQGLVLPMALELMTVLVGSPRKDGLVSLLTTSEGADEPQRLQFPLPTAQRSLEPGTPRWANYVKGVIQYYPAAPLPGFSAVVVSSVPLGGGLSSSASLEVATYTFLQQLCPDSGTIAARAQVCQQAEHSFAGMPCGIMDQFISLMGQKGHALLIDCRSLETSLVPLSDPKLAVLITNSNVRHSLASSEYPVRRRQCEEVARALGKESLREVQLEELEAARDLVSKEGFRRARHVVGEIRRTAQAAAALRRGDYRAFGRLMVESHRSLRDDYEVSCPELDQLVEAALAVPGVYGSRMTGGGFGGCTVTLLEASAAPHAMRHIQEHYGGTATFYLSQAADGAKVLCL
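Luminescent ATP-depletion readout (Kinase-Glo Plus) after 1 h room-temperature incubation of human GALK (5 nM) with galactose 100 µM and ATP 35 µM, pH 8.0 HEPES/Mg2+ buffer; compounds tested in qHTS format.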
GALC G270D up: raises human GALC G270D mutant activity in cells; 0.1% of 45,000 active; 145M-Twi-hGALC-G270D cells (Twitcher mouse brain line with human GALC G270D), HMU-beta-Gal fluorescence, 48 h; P54803; Potency, µM (highest dose often 57.5 µM), actives largely listed as activators; further: potency means the concentration at half of the fitted maximal effect; 0% is about no effect; nearly all actives have a fitted effect of over 65% in size
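Mutant human GALC (G270D), stably expressed in a Twitcher mouse brain cell line lacking endogenous GALC, is measured in live-treated cells via 6-hexadecanoylamino-4-methylumbelliferyl-β-galactoside hydrolysis (0.1 mM final, pH 5.2) with fluorescent detection.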
NTMT1 inh: NTMT1 methyltransferase inhibition | Q9BV86 | NTMT1 MTase-Glo SAH luminescence, purified enzyme | Potency, µM (doses to about 114 µM), for inactives: at the top dose activity change, negative = inhibition, usual class: inhibitors | 2.5% of 59,000 active | AID 1645870;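 further: potency means the concentration at half of the fitted maximal effect; plate controls were DMSO vehicle for no effect and no enzyme for full effect; nearly all actives have a fitted effect of over 65% in size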
Target sequence (Q9BV86 whole entry, looked up): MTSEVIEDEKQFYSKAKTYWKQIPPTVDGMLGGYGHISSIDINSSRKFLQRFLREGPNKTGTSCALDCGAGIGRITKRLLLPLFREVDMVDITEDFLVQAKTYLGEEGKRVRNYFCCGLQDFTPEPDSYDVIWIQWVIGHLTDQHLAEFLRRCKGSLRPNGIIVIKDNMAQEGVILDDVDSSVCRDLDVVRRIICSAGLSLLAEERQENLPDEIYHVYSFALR
B2AR arrestin ag: beta-arrestin recruitment by human beta2-adrenergic receptor ligands. AID 1347077. 44,000 tested, under 10 active. Potency, µM (series often up to 46.1 µM), hits mostly activators. HTLA Tango cells, beta-arrestin recruitment, luciferase luminescence, 18 h. P07550;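 further: potency means the concentration at half of the fitted maximal effect; 0% = DMSO and full agonism = EC100 isoproterenol or metaproterenol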
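Receptor–beta-arrestin recruitment read by tTA-responsive luciferase: compound titrations (up to 46 µM) incubated 18 h with Tango cells, then luminescent substrate 15 min at room temperature. Concentration-response fits classified by r2, efficacy and activity.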
FH mod: Identification of activators of human fumarate hydratase by quantitative high-throughput screening; Fumarate hydratase, mitochondrial (Homo sapiens), P07954; FH coupled MDH/diaphorase resazurin fluorescence, 15 min; Potency, µM (top dose mostly 79.9 µM), inactives show at the top dose activity change, negative = inhibition, usual class: inhibitors; 0.22% of 54,000 active; further: potency means the concentration at half of the fitted maximal effect; on the % scale 0 is the no-effect control and ±100 the full control effect; the screen sought activators but most active calls are inhibition curves; nearly all actives have a fitted effect of over 45% in size
The depositor's hits bear a star; i = inactive; ? = inconclusive; · = no result shown; ! = a repeat was not active; [ ] = dose if it differs, or a comment. Shown is part of a subset that was picked to be rich in hits. The call rests on the fitted dose curve; in most records, active means well fitted curve in the direction sought with a large enough effect; inconclusive means small, poorly fitted or top-dose-only effect, or another doubt; inactive means no such curve, though single readings can be large; an effect the other way counts as inactive or inconclusive.

SMILES | TSG101-PTAP inh | GALK inhibitor | GALC G270D up | NTMT1 inh | B2AR arrestin ag | FH mod
C#CCN(Cc1cc2c(=O)n(C)c(CN3CCN(C)CC3)nc2cc1Cl)c1ccc(C(=O)NCc2cccnc2)cc1 | · | · | · | 1%[57.5 µM] | · | 5%
C[n+]1cc2c3c(ccc2c2ccc4cc5c(cc4c21)OCO5)OCO3 | · | · | i | ? | · | 16µM*!
CCc1ccccc1NC(=O)Cn1nc(C(F)(F)F)c2c1CCC2 | i | 0% | i | -2% | i | 2%
Cc1ccc(-c2nc3ccccn3c2Nc2ccc3c(c2)OCO3)o1 | i | 0% | i | 16µM* | i | ?
CN1C(=O)N[C@H](Cc2c[nH]c3c(Cl)cccc23)C1=O | · | · | · | 6% | · | ·
CC1=CC2/C=C(\C)CCC(O)C/C=C/C(=O)OC23C(=O)NC(CC(C)C)C3C1C (stereo unspecified) | · | · | · | 5%[29.8 µM] | · | -1%[53.3 µM]
CCOc1ccccc1NC(=O)N1CCN(C)c2ncccc21 | i | 9% | i | 89µM* | i | -21%
CC1(C)CCCC2(C)C=C(C(=O)O)C(O)CC12 (stereo unspecified) | · | · | · | 0%[57.5 µM] | · | -3%
NC(=O)c1cccc2[nH]c(-c3ccc([C@H]4CCCN4)cc3F)nc12 | · | · | · | 45µM* | · | 5%[53.3 µM]
CN1CCN(c2ccc(NC(=O)c3cccs3)cn2)CC1 | · | · | · | 3%[57.5 µM] | · | ·
COc1cc2nccc(Oc3ccc(NC(=O)c4cn(C(C)C)c(=O)n(-c5ccc(F)cc5)c4=O)cc3F)c2cc1OC | · | · | · | 22% | · | ·
Cc1nnc(-c2cnn(C)c2N)n1CCCc1ccncc1 | · | · | · | 16% | · | ·
O=C1NC(=O)/C(=C/c2ccc3nccc(-c4ccncc4)c3c2)S1 | · | · | · | ? | · | 32µM*
CN1CCN(c2ccc(Nc3nc(-c4ccncc4)nc4ccccc34)cc2F)CC1 | · | · | · | 22µM* | · | ·
c1ccc(C(OC2CCN(CCCc3nn[nH]n3)CC2)c2ccccc2)cc1 | · | · | · | 1%[57.5 µM] | · | 5%
CCC(=O)N1CCc2cc(Br)cc(S(=O)(=O)N3CCCC(C(=O)N(C)c4ccc(Br)cc4)C3)c21 (stereo unspecified) | i | 0% | i | 89µM* | i | -14%
O=C(O)c1ccc(O)c2ncc(-c3n[nH]nc3-c3ccccc3)cc12 | · | · | · | 9% | · | ·
COc1cc(C)c(/C=C/C(C)=C/C=C/C(C)=C/C(=O)O)c(C)c1C | · | · | · | 79µM* | · | ·
CCOc1ccc(C(=O)c2cn(CC(=O)Nc3cc(OC)cc(OC)c3)c3ccc(F)cc3c2=O)cc1 | i | 0% | i | 79µM* | i | -7%
CC(C)N(CCCNC(=O)Nc1ccc(C(C)(C)C)cc1)C[C@H]1O[C@@H](n2cc(Br)c3c(N)ncnc32)[C@H](O)[C@H]1O | · | · | · | 19µM* | · | 2%[53.3 µM]
Cc1ccccc1-c1nc(CS(=O)(=O)CC(=O)NCc2cccc(Cl)c2)c(C)o1 | i | -2% | i | 89µM* | i | -1%
COc1cc2c(=O)n(CCc3ccccc3)c(=O)n(CC(=O)Nc3ccccc3)c2cc1OC | i | 2% | i | 79µM* | i | -5%
Cc1c(C(=O)O)oc2c1-c1nn(Cc3ccc(Cl)cc3)cc1CC2 | i | 3% | i | 50µM* | i | -39%
Cc1ccc(Cl)cc1Nc1nn2c(=O)c3ccc(C(=O)NCc4cccs4)cc3nc2s1 | i | 0% | i | 79µM* | i | 3%
Brc1c(Br)c(Br)c2n[nH]nc2c1Br | · | · | · | 11µM* | · | 32µM*
SMILES | TSG101-PTAP inh | GALK inhibitor | GALC G270D up | NTMT1 inh | B2AR arrestin ag | FH mod
COc1cc2c(NC3CCN(CC4CCCCC4)CC3)nc(N3CCCN(C(C)C)CC3)nc2cc1OCCCN1CCCCC1 | · | · | · | ? | · | -6%
COc1ccc(N2CCN(C(=O)Cc3coc4ccc(C)cc34)CC2)cc1 | i | 0% | i | 15% | i | 5%
CCCCCCCCCCCCCC[N+](C)(C)C | · | · | i | ? | · | -7%[53.3 µM]
Cc1ccc2nc3c(cc(C(=O)NC4CCCC4)c(=N)n3C(C)C)c(=O)n2c1 | i | 3% | i | 2% | i | -15%
CCNCCc1ccc(CN(CC)c2cc(OC)ccc2[C@@H]2CCc3cc(O)ccc3C2)cc1 | · | · | · | 45µM* | · | ·
CN1CCN(C2=Nc3ccccc3Oc3ccc(Cl)cc32)CC1 | · | · | i | -3%[57.5 µM] | · | -5%[53.3 µM]
N#C/C(=C\c1ccc(-c2cc(Cl)ccc2Cl)o1)C(=O)Nc1ccccc1C(=O)O | i | 0% | i | 10µM* | i | -18%
CCOCc1cc(OC)c(-c2ccc(C[C@H](NC(=O)c3c(F)cccc3F)C(=O)O)cc2)c(OC)c1 | · | · | · | 18%[57.5 µM] | · | -3%
N#Cc1cc2cc(CN3CCC(Nc4ncnc5sc(CC(F)(F)F)cc45)CC3)c(O)cc2n1Cc1cn[nH]c1 | · | · | · | -30% | · | ·
N#Cc1cccc(CN2CCC(N(Cc3cccnc3)C(=O)Nc3ccccc3-c3ccccc3)CC2)c1 | · | · | · | -14% | · | -5%
CCOCCCn1c(=N)c(C(=O)NC(C)c2ccccc2)cc2c(=O)n3cccc(C)c3nc21 (stereo unspecified) | i | 1% | 20µM* | 2% | i | 4%
COc1cc2c(cc1O)CC[C@@H]1[C@@H]2CC[C@]2(C)[C@@H](O)CC[C@@H]12 | · | · | · | 35µM* | · | -23%[53.3 µM]
CN[C@@H](C)C(=O)N[C@H](C(=O)N1CCC[C@H]1C(=O)Nc1sc(-c2ncco2)nc1-c1ccccc1)C1CCCCC1 | · | · | · | 12% | · | ·
N#CC1=C2SCN(C3CCCCC3)CN2C(=O)CC1c1ccc(F)cc1 (stereo unspecified) | i | -1% | i | 25µM* | i | -18%
O=C(Nc1nc(-c2ccccc2)cs1)c1ccncc1NS(=O)(=O)c1cccc2cccnc12 | · | · | · | 50µM* | · | ·
Cc1ccc2c(c1)c(=O)c1ccccc1n2CCCC(=O)Nc1ccc(C)c(C)c1 | i | -4% | 40µM* | -5% | i | -16%
CCN(CCCNC(=O)c1cc2cc3ccc(OC)cc3nc2s1)c1ccccc1 | i | -5% | i | 89µM* | i | 8%
CCOC(=O)N1CCN(C(=O)c2ccc3c(c2)N(Cc2cc(C)ccc2C)C(=O)c2ccccc2S3=O)CC1 (stereo unspecified) | i | 9% | i | 89µM* | i | -17%
CCCNS(=O)(=O)c1ccc2nc(NC(=O)c3ccc(F)cc3)sc2c1 | i | -1% | i | 8.9µM* | i | 5%
CCc1cccc(C)c1NC(=O)CCS(=O)(=O)c1ccc2c(c1)oc(=O)n2C | i | -1% | i | 40µM* | i | 0%
C=C1C[C@@]23CCC4[C@@](C)(CCC[C@@]4(C)C(=O)OC)C2CC[C@@H]1C3 (stereo partly specified) | · | · | · | 1%[29.8 µM] | · | 0%[53.3 µM]

Source: PubChem (National Center for Advancing Translational Sciences (NCATS))
